From the supplement of paper PMC11060735
In all, about 1,800 compounds went through this assay and about 50 (3%) showed activity. Only a selection was taken, and actives are over-represented in it overall.

System: mouse p16Ink4a+/- lung fibroblasts (INKBRITE, bleomycin-injured)
Assay: percentage of GFP+ (p16Ink4a+) fibroblasts among all cells in well; higher = less depletion of p16Ink4a+ cells, active = 20 or less
Conditions: 1 µM; 3 days

Row | SMILES | percentage of GFP+
1 | O=[N+]([O-])c1ncc[nH]1 [Azomycin] | 43.5% (inactive)
2 | Cc1cc(C(=O)CN2CCCC2)c(C)n1-c1ccc(F)cc1 | 51.3% (inactive)
3 | CC[C@@H]1[C@@H](C)O[C@@](O)([C@@H](C)[C@H](O)[C@H](C)[C@H]2OC(=O)/C=C/C=C/[C@H](C)[C@H]([C@@H](C)[C@@H](O)[C@H](C)[C@@]3(O)C[C@@H](O[C@H]4C[C@H](O)[C@H](O)[C@H](C)O4)[C@H](CC)[C@@H](C)O3)OC(=O)/C=C/C=C/[C@H]2C)C[C@H]1O[C@H]1C[C@H](O)[C@H](O)[C@H](C)O1 [Elaiophylin] | 11.1% (active)
4 | CCC1=C[C@@H]2CN3CCc4c([nH]c5ccccc45)[C@@](C(=O)OC)(C2)[C@@H]13 [Catharanthine] | 47.9% (inactive)
5 | CC(C)[C@]12O[C@H]1[C@@H]1O[C@]13[C@]1(O[C@H]1C[C@H]1C4=C(CC[C@@]13C)C(=O)OC4)[C@@H]2O [Triptolide] | 4.17% (active)
6 | CO[C@H]1CCC(O[C@H]2C[C@H]([C@]3(C)CC[C@]4(C[C@H](O)[C@@H](C)[C@@H]([C@@H](C)/C=C(\C)C(=O)[C@H](C)C[C@H](C)C(=O)O)O4)O3)O[C@]3(O[C@@H]([C@H]4O[C@@](O)(CO)[C@H](C)C[C@@H]4C)C[C@@H]3C)[C@@H]2C)O[C@@H]1C (stereo not given in full) [Nanchangmycin] | 18.5% (active)
7 | CN1CCC(c2c[nH]c3ccc(O)cc23)CC1 | 45.6% (inactive)
8 | C=CC[C@]1(O)CC[C@H]2[C@@H]3CCC4=CC(=O)CCC4=C3C=C[C@@]21C [Altrenogest] | 48.5% (inactive)
9 | CCCN1C[C@H](CSC)C[C@@H]2c3cccc4[nH]cc(c34)C[C@H]21 [Pergolide] | 54.5% (inactive)
10 | O=P1(NCCCl)OCCCN1CCCl (stereo not given) [Ifosfamide] | 45.7% (inactive)
11 | Cc1ccccc1-n1c(Cn2ncc3c(N)ncnc32)nc2cccc(C)c2c1=O | 38.7% (inactive)
12 | CCC1(C)CC(=O)NC(=O)C1 [Bemegride] | 48.1% (inactive)
13 | CN1c2ccccc2C(NCCCCCCC(=O)O)c2ccc(Cl)cc2S1(=O)=O (stereo not given) [Tianeptine] | 29.5% (inactive)
14 | C[C@](O)(COc1ccc(C#N)cc1)C(=O)Nc1ccc(C#N)c(C(F)(F)F)c1 | 43.3% (inactive)
15 | CN1CCN(c2nc3ccccc3nc2Cl)CC1 | 42.1% (inactive)
